Data as given in PubChem BioAssay (NCI).
Compounds without any hit were thinned out: in the full panel of roughly 83,000, 20% have a hit.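 Growth was measured after 48 h exposure to one concentration of compound in 96-well plates. Values under 10 count as active.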 Calls of active or inactive are those of the source.

Tests used:
Assay in all cases: NCI-60 one-dose screen, 48 h (100 = growth as untreated, 0 = no growth, -100 = all killed)
Settings in all cases: 10 µM unless noted
DU-145 prostate = tested on: DU-145 prostate
K-562 leukemia = tested on: K-562 leukemia
MALME-3M melanoma = tested on: MALME-3M melanoma
MDA-MB-231 breast = tested on: MDA-MB-231 breast
RXF 393 renal = tested on: RXF 393 renal
SF-268 CNS = tested on: SF-268 CNS
SF-295 CNS = tested on: SF-295 CNS
SF-539 CNS = tested on: SF-539 CNS
UACC-257 melanoma = tested on: UACC-257 melanoma
M14 melanoma = tested on: M14 melanoma

Measured: growth

CN1CCN(C(=O)[C@]23CCC(C)(C)C[C@H]2C2=CC[C@@H]4[C@@]5(C)C/C(=C/c6cccnc6)C(=O)C(C)(C)[C@@H]5CC[C@@]4(C)[C@]2(C)CC3)CC1
inactive: DU-145 prostate 71.6% | K-562 leukemia 10.9% | MALME-3M melanoma 63.4% | MDA-MB-231 breast 59.8% | RXF 393 renal 64.9% | SF-268 CNS 68.3% | SF-295 CNS 74% | SF-539 CNS 80% | UACC-257 melanoma 43.7% | M14 melanoma 57.5%

CCCOc1ccc(/C=N/Nc2cc(C)nc3ccc(Br)cc23)cc1
inactive: DU-145 prostate 86.8% | K-562 leukemia 11.5% | MALME-3M melanoma 112% | MDA-MB-231 breast 92.9% | RXF 393 renal 83.4% | SF-268 CNS 102% | SF-295 CNS 81% | SF-539 CNS 83.9% | UACC-257 melanoma 98.7% | M14 melanoma 80.3%

O=C1Nc2ccc(F)cc2/C1=C\c1c(-c2ccccc2)nc2ccccn12
inactive: DU-145 prostate 86.5% | MALME-3M melanoma 67.5% | MDA-MB-231 breast 73.4% | RXF 393 renal 50.8% | SF-268 CNS 79.5% | SF-295 CNS 57% | SF-539 CNS 73.3% | UACC-257 melanoma 90.7% | M14 melanoma 48.7%

O=C1Nc2cc(-c3ccc(NS(=O)(=O)c4ccccc4)cc3)ccc2/C1=C/c1ccc[nH]1
inactive: DU-145 prostate 31.8% | K-562 leukemia 61% | MALME-3M melanoma 85.5% | MDA-MB-231 breast 62.9% | RXF 393 renal 104% | SF-268 CNS 92.1% | SF-295 CNS 98.7% | SF-539 CNS 76.2% | UACC-257 melanoma 110% | M14 melanoma 90.1%

CCCCCN1C=C/C(=C\C(=O)n2ccc3ccccc32)c2ccccc21
inactive: DU-145 prostate 101% | K-562 leukemia 75% | MALME-3M melanoma 81.7% | MDA-MB-231 breast 93.2% | RXF 393 renal 103% | SF-268 CNS 92.5% | SF-295 CNS 87.7% | SF-539 CNS 102% | UACC-257 melanoma 97.9% | M14 melanoma 92%

O=C1Nc2cc(-c3ccc(NC(=O)c4ccccc4)cc3)ccc2/C1=C/c1ccc[nH]1
inactive: DU-145 prostate 98.9% | K-562 leukemia 95.1% | MALME-3M melanoma 102% | MDA-MB-231 breast 90% | RXF 393 renal 111% | SF-268 CNS 101% | SF-295 CNS 106% | SF-539 CNS 98% | UACC-257 melanoma 110% | M14 melanoma 105%

O=C(c1nc2ccccc2[nH]1)C1C(c2ccc(Cl)cc2)C2CC3CCCC[C@H]3N2[C@@]12C(=O)Nc1cc(Cl)ccc12 (some centres not stated)
inactive: DU-145 prostate 62.1% | K-562 leukemia 29% | MALME-3M melanoma 43.9% | MDA-MB-231 breast 42.6% | RXF 393 renal 35.7% | SF-268 CNS 42.2% | SF-295 CNS 32.6% | SF-539 CNS 60.6% | UACC-257 melanoma 45.7% | M14 melanoma 34.2%

Cc1cc2cc3ccc(N(C)C)cc3nc2cc1N
active: DU-145 prostate -50.3% | MALME-3M melanoma -5.97% | MDA-MB-231 breast -18.4% | RXF 393 renal -38% | SF-268 CNS 0.225% | SF-295 CNS 2.71% | SF-539 CNS -4.96% | UACC-257 melanoma -1.21% | M14 melanoma -13.4%

C[C@H]1[C@H](C)CC[C@]2(C(=O)NCC#CCN3CCN(C)CC3)CC[C@]3(C)C(=CC[C@@H]4[C@@]5(C)Cc6c([nH]c7ccccc67)C(C)(C)[C@@H]5CC[C@]43C)[C@H]12
active: K-562 leukemia 1.37%
inactive: DU-145 prostate 73.1% | MALME-3M melanoma 61.6% | MDA-MB-231 breast 63.8% | RXF 393 renal 84.9% | SF-268 CNS 82.5% | SF-295 CNS 106% | SF-539 CNS 84.8% | UACC-257 melanoma 97% | M14 melanoma 71.3%

COc1cc(/C=C\c2cc(/C=C\c3ccc(O)c(OC)c3)n(C(=O)COc3ccccc3)n2)ccc1O
active: DU-145 prostate 9.09% | MALME-3M melanoma 7.21% | RXF 393 renal -44.5% | SF-539 CNS -10.3% | M14 melanoma 6.75%
inactive: MDA-MB-231 breast 11.3% | SF-268 CNS 12% | SF-295 CNS 15.5% | UACC-257 melanoma 30.5%

COc1cccc(-c2cc(C(=O)Nc3ccc(/C=C/c4ccc(OC5CCN(C)CC5)cc4)cc3)ccc2OC)c1
inactive: MALME-3M melanoma 51.3% | RXF 393 renal 28.9% | UACC-257 melanoma 83.7%
active: DU-145 prostate -64.9% | K-562 leukemia -47.9% | MDA-MB-231 breast -60.5% | SF-268 CNS -30.8% | SF-295 CNS -63% | SF-539 CNS 8.18% | M14 melanoma -21.8%

CCCCCC(=O)Oc1ccc(/C(=C(\C)c2ccccc2)c2ccc(OCCN3CCCCC3)cc2)cc1
inactive: DU-145 prostate 97.2% | K-562 leukemia 20.1% | MALME-3M melanoma 68% | MDA-MB-231 breast 95% | RXF 393 renal 82.7% | SF-268 CNS 84.5% | SF-295 CNS 84.2% | SF-539 CNS 59.4% | UACC-257 melanoma 72.4% | M14 melanoma 65.9%

O=C(/C=C(/C=C/c1coc2ccccc12)OB(F)F)/C=C/c1coc2ccccc12
inactive: DU-145 prostate 99.1% | K-562 leukemia 72% | MALME-3M melanoma 94.5% | MDA-MB-231 breast 101% | RXF 393 renal 109% | SF-268 CNS 93.4% | SF-295 CNS 101% | SF-539 CNS 110% | UACC-257 melanoma 92.3% | M14 melanoma 96%

COC(=O)/C=C1\S/C(=N\NC(=O)c2cc3ccc2/C=C\c2ccc(cc2)/C=C\3)N(Cc2ccccc2)C1=O
inactive: DU-145 prostate 83.2% | K-562 leukemia 18.9% | MALME-3M melanoma 88.4% | MDA-MB-231 breast 56.8% | RXF 393 renal 15.6% | SF-268 CNS 85% | SF-295 CNS 89.4% | SF-539 CNS 43.3% | UACC-257 melanoma 81% | M14 melanoma 63.4%

c1ccc2cc(Cn3c(-c4cccc5ccccc45)[n+](Cc4ccc5ccccc5c4)c4c5ccccc5c5ccccc5c43)ccc2c1
active: DU-145 prostate -96.5% | K-562 leukemia -35.2% | MALME-3M melanoma -82.6% | MDA-MB-231 breast -72.9% | RXF 393 renal -90.6% | SF-268 CNS -38.2% | SF-295 CNS -83.9% | SF-539 CNS -92.5% | UACC-257 melanoma -67.2% | M14 melanoma -63.5%

O=C(N/N=C/c1cc2ccccc2n2nnnc12)Nc1ccccc1
inactive: DU-145 prostate 103% | K-562 leukemia 95.1% | MALME-3M melanoma 106% | MDA-MB-231 breast 105% | RXF 393 renal 103% | SF-268 CNS 101% | SF-295 CNS 104% | SF-539 CNS 106% | UACC-257 melanoma 111% | M14 melanoma 102%

N#CC(C(=O)/C(=N/NC(=O)c1ccccc1O)C(C#N)c1ccccc1)c1ccccc1 (configuration not stated)
inactive: DU-145 prostate 39.4% | MALME-3M melanoma 87.8% | MDA-MB-231 breast 63.7% | RXF 393 renal 55.9% | SF-268 CNS 44.1% | SF-295 CNS 101% | SF-539 CNS 33.3% | UACC-257 melanoma 46.2% | M14 melanoma 46.4%

COc1cc2oc(-c3cccc(C(=O)Nc4ccc(Br)cc4)c3)cc(=O)c2c(OC)c1OC
inactive: DU-145 prostate 57.6% | K-562 leukemia 48.9% | MALME-3M melanoma 80.9% | MDA-MB-231 breast 30.8% | SF-268 CNS 61.8% | SF-295 CNS 52.9% | SF-539 CNS 65% | UACC-257 melanoma 80.1% | M14 melanoma 27%
active: RXF 393 renal -2.47%

N#Cc1c(-c2ccccc2)nc2c(c(-c3ccccc3)nn2-c2ccccc2)c1-c1ccc(O)cc1
active: RXF 393 renal -17.6% | SF-295 CNS -43.1%
inactive: DU-145 prostate 49.4% | MALME-3M melanoma 43.8% | MDA-MB-231 breast 23.8% | SF-268 CNS 55.5% | SF-539 CNS 23.3% | UACC-257 melanoma 71.3% | M14 melanoma 56.4%

OCc1cnccc1NCCCCOc1ccc(Oc2ccccc2)cc1
inactive: DU-145 prostate 80.2% | MALME-3M melanoma 58% | MDA-MB-231 breast 62.6% | RXF 393 renal 66.1% | SF-268 CNS 80.9% | SF-295 CNS 51.5% | SF-539 CNS 67.3% | UACC-257 melanoma 54.5% | M14 melanoma 53.6%

CC(C)(C)[Si](C)(C)OC1[C@@H](O[Si](C)(C)C(C)(C)C)[C@@H](CNC(=O)NC(=O)CCl)O[C@H]1n1cnc2c(NC(=O)Nc3ccccc3)ncnc21 (some centres not stated)
inactive: UACC-257 melanoma 14.1%
active: DU-145 prostate -2.39% | MALME-3M melanoma -70.2% | MDA-MB-231 breast -72.7% | RXF 393 renal -93.1% | SF-268 CNS -77.4% | SF-295 CNS -71.2% | SF-539 CNS -86.2% | M14 melanoma -56%

CN1[C@@H]2CC[C@H]1/C(=C\c1ccccc1)C(=O)/C2=C/c1ccccc1
inactive: DU-145 prostate 14.1% | MALME-3M melanoma 72.8% | MDA-MB-231 breast 47.6% | RXF 393 renal 43.4% | SF-268 CNS 38.3% | SF-295 CNS 32.8% | SF-539 CNS 43.1% | UACC-257 melanoma 42.8% | M14 melanoma 43.4%

CC(C)=CCC[C@](C)(O)[C@H]1CC[C@]2(C)[C@@H]1CC[C@@H]1[C@@]3(C)C/C(=C/c4ccccc4)C(=O)C(C)(C)[C@@H]3CC[C@]12C
inactive: DU-145 prostate 85.3% | MALME-3M melanoma 78.6% | MDA-MB-231 breast 85.5% | RXF 393 renal 95.3% | SF-268 CNS 94.7% | SF-295 CNS 109% | SF-539 CNS 90.4% | UACC-257 melanoma 104% | M14 melanoma 96.5%

COc1ccc(/C=C/C(=O)Nc2cc(/C=C\c3cc(OC)c(OC)c(OC)c3)cc(OC)c2OC)cc1OC
inactive: DU-145 prostate 53.2% | MALME-3M melanoma 32.8% | MDA-MB-231 breast 52% | SF-268 CNS 31.5% | SF-539 CNS 28.6% | UACC-257 melanoma 50.7%
active: RXF 393 renal -5.89% | SF-295 CNS 4.33% | M14 melanoma 5.78%

NC(=O)CSSCC(N)=O
inactive: DU-145 prostate 104% | MALME-3M melanoma 93.3% | MDA-MB-231 breast 109% | RXF 393 renal 117% | SF-268 CNS 97.9% | SF-295 CNS 97.1% | SF-539 CNS 102% | UACC-257 melanoma 95.8% | M14 melanoma 93.2%

O=C1c2ccccc2CCC12OC2c1cn(-c2ccccc2)nc1-c1ccc(Cl)cc1 (configuration not stated)
inactive: DU-145 prostate 111% | MALME-3M melanoma 105% | MDA-MB-231 breast 91.9% | RXF 393 renal 93.1% | SF-268 CNS 93.1% | SF-295 CNS 71.9% | SF-539 CNS 93.4% | UACC-257 melanoma 96.1% | M14 melanoma 97.7%

O=C1Nc2ccccc2/C1=C\c1c(-c2ccccc2)nc2ccccn12
active: M14 melanoma 3.79%
inactive: DU-145 prostate 63.5% | MALME-3M melanoma 43.6% | MDA-MB-231 breast 59.2% | RXF 393 renal 26.8% | SF-268 CNS 51.2% | SF-295 CNS 24% | SF-539 CNS 49.6% | UACC-257 melanoma 87.6%
